# In the library only some 2.2% were active in any assay of this set; here they are far more common.
# MIN6 prolif: induces beta-cell replication in MIN6 cells; AID 2380; hit rate 0.29% among 330,000; MIN6 cells proliferation, ATPlite luminescence, 48 h; cells starved in 0.2% serum; 100% = growth in 10% serum; proliferation, % at 10 µM;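 active means compounds whose signal lies at least 3.5 SD above the mean of all wells on their plate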;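 further: 0% = DMSO-treated cells in low-serum medium and 100% = 10% serum control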
# Cardio protect: modulators protecting cardiomyocytes from myocardial damage. H9c2 cardiomyocytes, H2O2 injury protection, ATPLite, 2 h. protection from H2O2 cell death, % at 20 µM. hit rate 0.63% among 360,000. AID 588492;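 active means compounds giving at least 50% protection of heart cells from peroxide-induced death in the single-dose screen, raw or plate-pattern-corrected value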;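 further: 0% = DMSO wells with peroxide and 100% = DMSO wells without peroxide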
# Myeloid diff MLP: compounds promoting myeloid differentiation | ER-HoxA9 myeloid progenitors, lysozyme-GFP differentiation, flow cytometry | calls only at 10 µM | hit rate 1% among 360,000;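 active means normalized GFP-positive differentiation at or above the plate's own cutoff, the solvent-only control mean plus 3 SD; inconclusive means no clear call, values can overlap the other calls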;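 further: cells exposed to compound for four days before flow analysis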
# ABCB6 inh MLPCN: inhibitors of human ABC transporter ABCB6; Q9NP58; K562-ABCB6 porphyrin accumulation, flow cytometry, 1 h; hits give low values; fluorescence ratio to DMSO, % at 10 µM; hit rate 0.19% among 360,000; AID 602162;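 active means fluorescence ratio to DMSO below 75%, the collection mean minus 3 SD; inconclusive means too few cells collected in the well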;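 further: signal is porphyrin accumulated inside mitochondria; 100% equals median channel fluorescence of DMSO control wells; lower ratio means ABCB6 inhibition with less porphyrin fluorescence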
# hiPSC survival: hiPSC single-cell survival enhancement. ATPlite luminescence; 100% = ROCK inhibitor wells, 0% = DMSO. survival enhancement, % at 20 µM. hit rate 0.044% among 360,000. AID 602274; in the data active means survival enhancement above about 18%;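 further: cells exposed to compounds for 16 hours before the ATP read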
# Myeloid diff CP1: myeloid differentiation induction; shares compounds with Myeloid diff MLP; ER-HoxA9 myeloid progenitors, GFP/Mac1 double-positive flow; calls only; hit rate 2% among 2,300; AID 651706;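 active means share of green or green-and-red cells above 9 and 9% in run 1 or 4 and 3% in run 2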
# GFP autofluor: flagged as fluorescent in myeloid differentiation counter-screen. shares compounds with Myeloid diff MLP. ER-HoxA9 myeloid progenitors, no estrogen, GFP autofluorescence flow cytometry; vehicle wells 0%, positive control 100%. hit rate 7.4% among 2,300. fluorescence response, % (concentration not given with the values);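 active means over 5% cells positive for green fluorescent reporter, or over 2% positive for both it and APC stain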;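 further: range taken on the double positive population between DMSO and positive control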
# * hit, by the source's call; i = inactive; ? = inconclusive; nt = no result given; + = active, no number.
SMILES,MIN6 prolif,Cardio protect,Myeloid diff MLP,ABCB6 inh MLPCN,hiPSC survival,Myeloid diff CP1,GFP autofluor
O=C(CNS(=O)(=O)c1ccccc1)Nc1cccc([N+](=O)[O-])c1,-2,1,+,97,0,i,1
O=S(=O)(NCc1ccccc1Br)c1cccs1,0,-2,i,103,-1,i,0
COc1ccc(Nc2nc3ccccc3n3cnnc23)cc1Cl,-5,18,i,95,0,nt,nt
COc1cc(O)c(C(CCN2CCCC2)c2cc(OC)c(OC)c(OC)c2)c(OC)c1 (configuration not stated),-1,-2,i,97,-2,nt,nt
Cc1ccc(Cn2c(CCNc3nc(-c4ccc(C)cc4)cs3)nc3cc(C(=O)NCCCO)ccc32)cc1,-5,-5,i,91,1,nt,nt
CCc1ccc(C(=O)C[n+]2cccc3cc(OC)ccc32)cc1,-3,-8,i,103,1,i,0
COc1ccc(C(=O)Nc2nc3ccc(S(C)(=O)=O)cc3s2)cc1OC,0,27,i,100,-1,nt,nt
COc1cccc(-c2sc3ccccc3c2-c2ccc(OCCN3CCCCC3)cc2)c1,-6,-11,i,93,-3,i,0
COc1cccc2sc(N3CCN(C(=O)c4ccc([N+](=O)[O-])o4)CC3)nc12,-6,8,+,104,0,i,0
COc1ccc(CCNS(=O)(=O)c2ccc3[nH]c(=O)[nH]c3c2)cc1,1,1,i,110,4,nt,nt
CCc1ccc(-c2nc(CS(=O)CC(=O)NCc3cccnc3)c(C)o2)cc1 (configuration not stated),-2,1,i,102,-2,nt,nt
COc1ccc(NC(=O)CCN2CCN(S(=O)(=O)c3cc(Cl)ccc3Cl)CC2)cc1,-1,-6,i,98,-1,nt,nt
CC1(C(=O)NS(=O)(=O)c2ccc(F)cc2F)CCN1C(=O)Cc1cc(F)ccc1F (configuration not stated),nt,1,i,86,5,nt,nt
O=Cc1sc(Nc2ccccc2)nc1Cl,-2,-15,+,180,-1,i,52*
O=C(CCc1ccccc1)NC1C2CC3CC(C2)CC1C3 (configuration not stated),-2,2,i,101,1,nt,nt
CC1CCCCC1NS(=O)(=O)c1ccc(-n2cnnn2)cc1 (configuration not stated),0,-16,i,93,-2,nt,nt
COc1cccc(OC)c1C(=O)Nc1ccc(N2CCN(C(=O)c3cccs3)CC2)cc1,-3,13,i,97,0,nt,nt
COC(=O)c1cc(C)sc1NC(=O)c1ccco1,-3,-2,i,102,0,nt,nt
O=c1[nH]c(=S)c2c(n1-c1ccccc1)CCC2,1,6,i,99,-2,nt,nt
COc1cc(/C=C2\NC(=S)N(C)C2=O)ccc1O,-3,-1,+,103,-1,i,5.1*
COc1ccc(N(C(=O)c2ccncc2)S(=O)(=O)c2cccc([N+](=O)[O-])c2)cc1,0,2,i,96,1,nt,nt
O=C(OCc1ccccc1)N1CCC2CC1c1cc(Cl)ccc12 (configuration not stated),nt,-6,?,93,1,i,0
c1cc(-c2cc3nc(NC4CCCCC4)ccn3n2)ccc1OCCN1CCOCC1,nt,10,i,97,5,i,1
Clc1ccccc1-c1nc2ccccc2c2nc3ccccc3n12,-1,8,i,99,2,nt,nt
COC(=O)C1C(=O)C2=C(CC1C)NC(C)=C(C(=O)OC1CCCC1)C2c1ccc(N(C)C)cc1 (configuration not stated),0,23,i,96,0,nt,nt
SMILES,MIN6 prolif,Cardio protect,Myeloid diff MLP,ABCB6 inh MLPCN,hiPSC survival,Myeloid diff CP1,GFP autofluor
COc1ccc(CNC(=S)N2CCN(S(=O)(=O)c3cccc(F)c3)CC2)cc1,-3,-22,i,94,-1,nt,nt
S=C(NNc1ccc2ccccc2c1)NC1CCCCC1,-6,-4,i,90,-3,i,0
COc1ccc(C(=O)OCc2cc(C)ccc2C)cc1S(=O)(=O)N1CCCC1,-4,-10,+,94,0,i,0
O=C(CCCN1C(=O)/C(=C\c2cccs2)SC1=S)Nc1cccc(C(=O)O)c1,-3,0,i,99,0,nt,nt
CCOC(=O)C1(CCOc2ccccc2)CCN(Cc2cccc(OC)c2)CC1,nt,-10,+,99,0,i,0
O=S(=O)(/C(=C/c1ccc(C(F)(F)F)cc1)c1nc2ccccc2[nH]1)c1ccccc1,nt,-31,?,100,-3,nt,nt
CCn1c2ccccc2c2cc(N=C3SC(CC(=O)Nc4ccccc4OC)C(=O)N3C)ccc21 (configuration not stated),-2,-7,+,95,-1,i,0
CCCC(=O)NNC(=O)c1ccoc1C,0,9,i,99,2,nt,nt
Cc1ccc(NC(=O)CC2C(=O)NCCN2C(=S)Nc2ccccc2)c(C)c1 (configuration not stated),0,-6,i,97,1,nt,nt
O=C(C1CCCCN1S(=O)(=O)c1ccccc1)N1CCCCC1 (configuration not stated),0,4,+,97,0,i,0
c1coc(CNC2CCCCCCC2)c1,3,0,i,91,-1,nt,nt
Cc1ccc(Oc2ccc(Cl)cc2NC(=O)c2cnccn2)cc1,-2,-4,+,98,8,i,0
NC(=O)c1cccc(-c2csc(C(O)c3ccccc3)n2)c1 (configuration not stated),nt,37,i,101,0,nt,nt
Cc1cc(/C=C2\SC(=S)NC2=O)c(C)n1-c1ccccc1,-4,-15,i,126,-1,i,6.9*
Nc1ccc2oc(-c3ccccc3Cl)cc(=O)c2c1O,-3,-3,i,96,-2,nt,nt
CN(C)S(=O)(=O)c1cccc(C(=O)NC(=S)N(CCC#N)Cc2cccnc2)c1,-4,-1,i,95,0,i,2
O=C(O)CCCN1C(=O)/C(=C/c2ccncc2)SC1=S,-1,0,i,97,0,nt,nt
CCOC(=O)c1ccc(NC(=O)CN2CCc3ccccc3C2)cc1,-3,3,i,92,-1,i,2
CC1(C)Cc2ccccc2C(Nn2cnnc2)=N1,-2,1,i,96,0,nt,nt
COc1ccc(Br)cc1S(=O)(=O)NCc1ccccc1,0,-3,i,98,0,nt,nt
O=C1c2ccccc2C(=O)N1CCCON1C(=O)c2ccccc2C1=O,0,9,i,102,0,nt,nt
CCOc1ccccc1C1CC(c2cccs2)=NN1S(C)(=O)=O (configuration not stated),0,-2,+,679,0,i,92*
